Screens from PubChem BioAssay.
The list is not random: actives were taken first. Their share in the collection is about 2%.
Yeast superoxide: reduction of superoxide in aged yeast, primary screen, HTS. S. cerevisiae aged cells, superoxide DHE fluorescence; hits give low values. superoxide response (% of plate mean), % at 10 µM. 0.18% of 330,000 active;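 active = superoxide response under a set limit, about three screen SD below normal, cut at about 65% in these data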;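 note: yeast aged for seven days with compound at 30 °C before DHE staining; 100% = average MFI of all compound-treated wells on the plate with controls excluded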
Platelet DG rel: inhibitors of platelet dense granule secretion, primary screen, cell-based, MLPCN, human platelets. human platelet-rich plasma, SFLLRN dense granule ATP release, luminescence. inhibition, %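 (compounds screened at 7.5 µM in platelet-rich plasma)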. 0.22% of 300,000 active;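 active = mean replicate score, as percent of positive control, at or above 50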
SKKanGAS inh: S. pyogenes SKKanGAS growth inhibitors in kanamycin, primary screen, streptokinase expression inhibitor project, SKKanGAS strain, BacTiter-Glo luminescence. 6 h. inhibition, % at 7.5 µM. 1.3% of 300,000 active. AID 1662, 2009;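 active = mean replicate score, as percent of positive control median, at least 50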;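 note: strain carries kanamycin resistance gene driven by streptokinase promoter and grows in 40 µg/ml kanamycin; loss of luminescence reflects streptokinase promoter inhibition or plain growth inhibition; 0% = median of DMSO wells and 100% = positive control at its reference dose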
PolyA inhibitor: polyadenylation inhibitors in yeast reporter cells, primary screen, luminescence, S. cerevisiae. S. cerevisiae SKY197-pL101 polyadenylation reporter, beta-gal luminescence; efflux-impaired pdr1/pdr3 knockout yeast; score 100 = 6 SD above DMSO. activity score, % at 12 µM. 0.02% of 300,000 active. AID 1875, 2009;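 active = lowest replicate activity score at least 50, where 100 means six control SD above control mean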;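 note: yeast exposed to compound for 9 h at 30 °C; higher score means more reporter readthrough which indicates perturbed polyadenylation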
Calb FLC: C. albicans growth inhibition with fluconazole, primary screen, CaCi-2 strain, Alamar Blue fluorescence | 0.57% of 300,000 active | C. albicans CaCi-2 (fluconazole-resistant clinical isolate) + fluconazole, 48 h | growth inhibition, % (concentration not given with the values);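 active = growth inhibition above about 58% in most replicates, limit read from the data, passing the limit was not always enough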;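 note: all wells also contain fluconazole at 8 µg/ml as a sub-toxic cotreatment; 0% = median of DMSO wells and 100% = median of geldanamycin control wells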
Superoxide pick: superoxide lowering in aged yeast cells, confirmation, cherry picked compounds; superoxide response (% of plate), % at 10 µM; 1% of 850 active; AID 434994, 2010; S. cerevisiae aging, superoxide DHE fluorescence; hits give low values; shares compounds with Yeast superoxide;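 active = superoxide signal below 65% of the plate average of sample wells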;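 note: cells aged with compound for 7 days at 30 degrees C before staining; 100% equals mean DHE fluorescence of all compound wells on the plate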
DHE fluor count: DHE quenching or ROS scavenging interference in aged yeast, artefact control for yeast caloric restriction mimetic project, S. cerevisiae BY4741, flow cytometry. shares compounds with Yeast superoxide. DHE fluorescence; hits give low values. fluorescence response, % at 10 µM. 850 tested, under 10 active. AID 435000, 2010;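 active = fluorescence response below 15%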;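 note: percent of the mean fluorescence averaged over all compound wells on the plate; lower means stronger quenching of DHE signal or ROS scavenging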
Numbers without * were called inactive; u = inconclusive; x = no result given.

SMILES	Yeast superoxide	Platelet DG rel	SKKanGAS inh	PolyA inhibitor	Calb FLC	Superoxide pick	DHE fluor count
CCCCCOC(=O)CSc1nnc(-c2cc(OC)c(OC)c(OC)c2)o1	113	-5	2	-1	4	124	109
CNC(=O)c1ccc(Nc2nnc(-c3ccc(C)c(S(=O)(=O)NCC4CCCO4)c3)c3ccccc23)cc1 (stereo unspecified)	103	4	17	17	31	110	114
O=c1[nH]c(-c2ccccc2)c(-c2ccccc2)o1	108	-4	7	22	-1	x	x
COc1nc(-c2ccccc2)ncc1S(=O)(=O)c1ccccc1	91	-1	-9	4	-16	x	x
COc1ccccc1N1C(=O)[C@@H]2C(C(=O)CN3C(=O)c4ccccc4C3=O)=NN[C@@H]2C1=O	115	3	-6	-15	-21	x	x
CCn1c2ccccc2c2nc3ccccc3nc21	98	-1	10	-37	u	x	x
CCCN(CCC)CC(O)Cn1c2ccccc2c2ccccc21 (stereo unspecified)	80	0	-1	7	-3	97	94
COc1ccc(Cl)cc1NC(=O)C(C)N1CCN(c2ccccn2)CC1 (stereo unspecified)	104	2	-2	-19	7	97	96
CCNC(=O)N1c2ccc(OC)cc2C(C)=CC1(C)C	61*	0	-1	-30	29	110	112
CCOc1ccccc1NC(=O)NCc1ccc(F)cc1	65*	-5	-4	16	-6	104	111
COc1ccc(NC(=S)N2CCN(C(=O)c3ccccc3)CC2)cc1	96	0	-1	12	0	x	x
CCOC(=O)NC(=O)/C(C#N)=N/Nc1ccc(F)cc1	81	1	-5	-31	30	107	112
Cc1cccc(N2CCN(C(=O)CC(NC(=O)c3ccccc3)c3ccccc3)CC2C)c1 (stereo unspecified)	54*	-8	0	17	1	84	91
COc1cc(-c2nnc(SCC(=O)Nc3ccc(C(=O)O)cc3)o2)cc(OC)c1OC	81	x	x	x	x	x	x
CCOc1ccc(Cc2nnc(SCC(=O)Nc3ccc(OC)cc3)n(N)c2=O)cc1	96	1	-5	7	0	x	x
O=C(COc1ccccc1F)Nc1nnc(-c2ccncc2)s1	55*	-2	1	8	46	115	108
Cc1ccc(S(=O)(=O)NCC(=O)OCC(=O)N(C)C2CCCCC2)cc1	94	x	x	x	x	x	x
COc1ccc([N+](=O)[O-])cc1NC1CCN(C(=O)c2cccs2)CC1	118	-6	-9	-17	-2	x	x
O=C(CN1CCN(c2ccccn2)CC1)Nc1ccccc1	109	4	-5	15	4	121	106
Cc1nc2ccccn2c1C(=O)NNC(=O)Nc1cccc(C(F)(F)F)c1	64*	-6	12	13	9	105	89
CCN(CC)c1ccc(N=Cc2ccc(N(CC)CC)cc2O)cc1	96	1	8	-57	78*	x	x
O=C(CCn1cnc2ccccc21)N/N=C/c1ccc(O)cc1	65*	-1	2	8	-7	105	89
CCC(=O)c1ccc(N2CCN(C(=O)c3ccccc3)CC2)c(F)c1	85	-4	6	9	7	106	96
CCn1c(C)nnc1SCC(=O)Nc1ccc(Cl)cc1	102	2	1	7	-3	x	x
COc1ccc(Cl)cc1Nc1nc(C)nc2c1nnn2Cc1ccccc1	102	1	-2	-17	-1	x	x
SMILES	Yeast superoxide	Platelet DG rel	SKKanGAS inh	PolyA inhibitor	Calb FLC	Superoxide pick	DHE fluor count
Cc1cc(NC(=O)CN2CCN(c3ccccn3)CC2)ccc1Br	106	-9	-2	7	8	106	103
C/C=C1\COC(C(=O)NCc2ccccc2)(C(F)(F)F)C=C1C=C(C)C (stereo unspecified)	105	2	10	14	7	x	x
COc1ccc(N2CCN(C(=O)c3ccc(C)c(Cl)c3)CC2)cc1	83	-1	23	27	-7	94	99
COc1ccc(-n2nnnc2CNC(=O)c2ccc(S(=O)(=O)N3CCOCC3)cc2)cc1	60*	8	1	14	-5	107	114
CCOC(=O)C1(CC2CCCCO2)CCN(Cc2cc3ccccc3[nH]2)CC1 (stereo unspecified)	83	10	1	19	-28	x	x
Cc1cc(OCC(=O)N(C)C2CCCCC2)cc(C)c1Cl	56*	1	7	-9	30	101	96
CN1C(=O)C(N=Nc2ccccc2C(=O)O)N(C)C1=S (stereo unspecified)	127	-2	8	-21	28	x	x
Cc1ccc(NNC(=O)c2cc(C(C)(C)C)nn2Cc2ccccc2)cc1	88	-4	60*	-9	1	x	x
COc1cc(/C=N/NC2=NCCCCC2)ccc1O	111	9	0	-6	-1	x	x
COc1ccc(C(=O)NC(=S)NNC(=O)c2cccc(C)c2)cc1	204	27	113*	-6	-2	x	x
CCOc1ncccc1C(=O)N1CCN(c2cccc(C)c2C)CC1	x	-5	0	11	4	114	107
CCC(C)(C)c1ccc(OCCCC[n+]2cccc(C)c2)c(C(C)(C)CC)c1	x	0	u	-15	-1	121	107
Cc1nnc(SCC2=C(C(=O)O)N3C(=O)C(NC(=O)COc4ccc(F)cc4)C3SC2)s1 (stereo unspecified)	130	x	x	x	x	x	x
Cc1cc(C)c(NC(=O)CN2CCN(c3ccccn3)CC2)c(C)c1	99	4	-2	-4	-6	105	101
O=C(c1cccc(F)c1)N1CCN(c2cccc(Cl)c2)CC1	92	2	-5	4	12	96	92
O=C(NNC(=O)c1cccc(O)c1)Nc1ccc([N+](=O)[O-])cc1	99	-1	0	u	23	x	x
Cc1cc2oc(=O)cc(-c3ccccc3)c2c(C)c1-c1ccc(O)cc1	96	x	x	x	x	x	x
COc1ccc(Br)cc1/C=N/NC(=O)c1cc(Br)ccc1O	97	-1	9	12	-1	x	x
O=C(CN1CCN(c2ccccn2)CC1)Nc1ccc(F)c(F)c1	96	4	2	7	1	90	88
c1ccc2c(c1)oc1c(N3CCOCC3)ncnc12	82	-8	-2	-3	0	x	x
CN(C)CCCNC(=S)N(CCO)Cc1cc2cc3c(cc2[nH]c1=O)OCO3	105	7	-3	4	5	x	x
CCOc1ccc(N2CC(C(=O)Nc3cccnc3)CC2=O)cc1 (stereo unspecified)	87	5	-4	1	0	x	x
Clc1cccc(N/N=C/c2ccc(N3CCOCC3)s2)c1	102	3	1	-1	11	x	x
CN(C)c1ccc(/C=N/NC(=O)c2ccn(C)n2)cc1	115	1	5	16	-5	x	x
